Screens (PubChem)
Shown are actives, neighbours in structure and some others; about 8% of the full set was active somewhere.
KB-V1 MDR tox: qHTS assay for MDR1-selective chemotherapeutics: Primary screen using the drug-selected MDR subline cells KB-V1; 400,000 compounds, 3.4% hits; Potency, µM (doses to about 46.1 µM), most hits filed as cytotoxic; KB-V1 MDR cells viability, CellTiter-Glo, 72 h; further: nearly all actives have a fitted effect of over 60% in size
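Potencies derive from concentration-effect curves fitted to normalized luminescence (CellTiter-Glo) of KB-V1 cells treated for 72 h at 37 degrees C in phenol-red-free DMEM containing 10% FBS.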
HT1080 IDH1KD tx: qHTS for induction of synthetic lethality in tumor cells producing 2HG: qHTS for the HT-1080-IDH1KD cell line | HT-1080 IDH1 knockdown viability, ATP luminescence, 48 h | Potency, µM (highest dose often 46.1 µM), hits mostly cytotoxic | 360,000 compounds, 2% hits
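In this qHTS, HT-1080 cells depleted of IDH1 are exposed for 48 h at 37 °C to compound titrations. Toxicity is scored from CellTiter-Glo luminescence, with DMSO as full viability and medium alone as none.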
MCF10A rerep: A quantitative high throughput screen for small molecules that induce DNA re-replication in MCF 10a normal breast cells; Potency, µM (doses to about 46.1 µM), hits mostly activators; 350,000 compounds, 2.9% hits; MCF 10A DNA re-replication, Hoechst nuclear intensity, 48 h; further: nearly all actives have a fitted effect of over 50% in size
HT1080NT lethal: qHTS for induction of synthetic lethality in tumor cells producing 2HG: qHTS for the HT-1080-NT fibrosarcoma cell line | HT-1080-NT fibrosarcoma viability, CellTiter-Glo ATP luminescence, 48 h | Potency, µM (titrated, usually from 46.1 µM), usual class: cytotoxic | 360,000 compounds, 1.6% hits;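 further: NT is the 2HG producing partner of a matched IDH1 knockdown line; nearly all actives have a fitted effect of over 55% in size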
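Viability of the 2HG-overproducing fibrosarcoma line after 48 hours of compound exposure at 37 degrees C was determined by luminescence with CellTiter-Glo, and concentration-effect curves were then fitted and categorized.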
KB-3-1 tox: qHTS assay for MDR1-selective chemotherapeutics: Primary screen using the parental adenocarcinoma cell KB-3-1; KB-3-1 viability, CellTiter-Glo ATP luminescence, 72 h; Potency, µM (titrated, usually from 46.1 µM), most hits filed as cytotoxic; 400,000 compounds, 1.4% hits; further: nearly all actives have a fitted effect of over 60% in size
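Cytotoxicity measured as CellTiter-Glo luminescence after 72 h at 37 C. Compound titrations were pinned onto drug-naive KB-3-1 parental adenocarcinoma cells grown in DMEM with 10% FBS, and normalized data fitted to concentration-response curves.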
SW480 rerep: A quantitative high throughput screen for small molecules that induce DNA re-replication in SW480 colon adenocarcinoma cells; 340,000 compounds, 1.8% hits; SW480 DNA re-replication, Hoechst DNA content imaging, 48 h; Potency, µM (series often up to 46.1 µM), usual class: activators; further: nearly all actives have a fitted effect of over 55% in size
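Cells (250 per well) received 23 nL compound or DMSO by pin tool and were kept 48 hr at 37 C, 5% CO2. Nuclei were then stained with Hoechst for 40 min and scanned for DNA content.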
Large screens that a line does not name were inactive. The call rests on the fitted dose curve; in most records, active means well fitted curve in the direction sought with a large enough effect; inconclusive means small, poorly fitted or top-dose-only effect, or another doubt; inactive means no such curve, though single readings can be large; an effect the other way counts as inactive or inconclusive.

CC(C)CC(N)c1csc(Nc2ccc(C(=O)N(C)Cc3ccccc3)cn2)n1 (configuration not stated)	HT1080 IDH1KD tx 5.8µM, HT1080NT lethal 4.6µM, KB-3-1 tox inconclusive (no result: MCF10A rerep, SW480 rerep)
CC(Oc1ccc2oc3ccccc3c2c1)C(=O)NC12CC3CC(CC(C3)C1)C2 (configuration not stated)	MCF10A rerep 16µM, SW480 rerep inconclusive
CCCc1cc(=O)[nH]c(SCC(=O)c2ccc3c(c2)OCCO3)n1	KB-V1 MDR tox inconclusive, MCF10A rerep inconclusive, SW480 rerep inconclusive
COc1cc(Cl)ccc1OCc1cc(C(=O)NCc2cc(C(C)C)no2)no1	MCF10A rerep inconclusive (no result: KB-V1 MDR tox, KB-3-1 tox)
O=C(Nc1cccc(Cl)c1)N(Cc1nc2ccccc2c(=O)[nH]1)Cc1cccs1	KB-V1 MDR tox 16µM
COc1ccc(NS(=O)(=O)c2cc(NC(=O)c3ccc(Cl)cc3)ccc2N2CCOCC2)cc1	KB-V1 MDR tox 5.8µM, HT1080 IDH1KD tx 2.59µM, MCF10A rerep 2.31µM, HT1080NT lethal 2.31µM, KB-3-1 tox inconclusive, SW480 rerep 1.46µM
CCN(CC)C(=O)[C@H]1C[C@H](CC(=O)NC/C=C(\C)CCC=C(C)C)C(=O)N2CCc3c([nH]c4ccc(Cl)cc34)[C@]12C	KB-3-1 tox inconclusive
CN(CC(=O)Nc1cccc(F)c1)C(=O)c1cc(-c2ccccc2)nc2ccccc12	KB-V1 MDR tox inconclusive, MCF10A rerep inconclusive
CN1C/C(=C/c2ccsc2)C(=O)/C(=C/c2ccsc2)C1	KB-V1 MDR tox inconclusive, HT1080 IDH1KD tx inconclusive, MCF10A rerep 18µM, HT1080NT lethal inconclusive, KB-3-1 tox inconclusive, SW480 rerep 3.3µM
Cc1cc(Oc2ccccc2F)nc(NCc2ccccc2)n1	KB-V1 MDR tox inconclusive, KB-3-1 tox inconclusive, SW480 rerep inconclusive
CC1(C)CC(=O)C=C(NC2=CC3OC(c4ccccc4)OCC3OC2=O)C1 (configuration not stated)	HT1080 IDH1KD tx 21µM, MCF10A rerep inconclusive, HT1080NT lethal inconclusive, SW480 rerep inconclusive
Cn1c(SCC(=O)C(C)(C)C)nnc1-c1cccnc1	none
O=S(=O)(NCc1ccco1)c1ccc(S(=O)(=O)N2CCCCC2)cc1	KB-V1 MDR tox 16.4µM
CCCCn1nc(NC(=O)CCC)c2cc3cc(OC)ccc3nc21	KB-V1 MDR tox inconclusive, MCF10A rerep inconclusive, SW480 rerep inconclusive
O=C(CN1C(=O)c2ccccc2C1=O)OC(C(=O)c1ccc(Cl)cc1)c1ccccc1 (configuration not stated)	none
CCOc1cc(/C=C/c2ccc3cccc([N+](=O)[O-])c3n2)ccc1O	KB-V1 MDR tox 21µM, MCF10A rerep inconclusive, KB-3-1 tox 12µM (no result: SW480 rerep)
CC(=O)N1N=C(C)CC1c1ccc(OCc2ccccc2)cc1 (configuration not stated)	none
COc1ccc(C2c3ccc4ccccc4c3Oc3ncn(CCO)c(=N)c32)cc1OC (configuration not stated)	KB-V1 MDR tox inconclusive, SW480 rerep inconclusive
CC1CCCC(NC(=O)CN2C(=O)NC(c3ccccc3)(c3ccccc3)C2=O)C1C (configuration not stated)	KB-V1 MDR tox inconclusive, KB-3-1 tox inconclusive
Cc1ccc(C(=O)/C=C/c2ccc3ncccc3c2)cc1	MCF10A rerep 18µM, SW480 rerep inconclusive
Cc1ccc(Sc2ccc(N)cc2C#N)cc1	none
O=C1NC(=S)S/C1=C\c1ccc(SCc2ccco2)o1	KB-V1 MDR tox inconclusive
CC1(C(=O)NC2CCCCCC2)CCC(=O)N1Cc1ccc2c(c1)OCO2 (configuration not stated)	KB-V1 MDR tox 21µM
CCOC(=O)C1=C(C)NC2=C(C(=O)CCC2)C1c1cn(Cc2ccc(Cl)cc2Cl)nc1-c1ccccc1 (configuration not stated)	KB-V1 MDR tox inconclusive, HT1080 IDH1KD tx inconclusive, MCF10A rerep inconclusive, HT1080NT lethal inconclusive, KB-3-1 tox 16µM, SW480 rerep 2.8µM
CCC1C(=O)N(c2nc(C)cc(C)n2)N=C1C (configuration not stated)	KB-V1 MDR tox inconclusive, MCF10A rerep inconclusive
Clc1ccccc1OCCn1cnc2ccccc21	KB-V1 MDR tox 20.6µM
COc1ccc(C(=O)C2CCCN(Cc3cccn3-c3ccccn3)C2)c(OC)c1 (configuration not stated)	KB-V1 MDR tox inconclusive, HT1080 IDH1KD tx 15µM, HT1080NT lethal 6.5µM
Cc1cc(Br)cc(Br)c1OCC(=O)NNC(=O)CCC(=O)NCc1ccccc1	none
O=C1c2cccc(OCc3ccc(F)cc3)c2CCN1Cc1ccc(F)cc1	KB-V1 MDR tox 3.3µM, HT1080 IDH1KD tx inconclusive, MCF10A rerep 21µM, KB-3-1 tox 2.9µM
COC(=O)C1=C(C)NC2=C(C(=O)CCC2)C1c1cn(Cc2ccc(Cl)cc2Cl)nc1-c1ccccc1 (configuration not stated)	KB-V1 MDR tox inconclusive, HT1080 IDH1KD tx inconclusive, MCF10A rerep inconclusive, KB-3-1 tox inconclusive, SW480 rerep inconclusive
COc1ccccc1C(=O)COC(=O)Cc1n[nH]c(=O)c2ccccc12	none
COc1cccc(-c2cc(C(F)(F)F)nc(-n3cccn3)n2)c1	KB-V1 MDR tox inconclusive
CCCN(CCC)Cc1c(C(=O)N/N=C/c2c[nH]c3ccccc23)nnn1-c1nonc1N	HT1080 IDH1KD tx 29.1µM, MCF10A rerep inconclusive, HT1080NT lethal inconclusive, SW480 rerep inconclusive
COc1ccc2cc3cc(C(=O)NC(C)C)oc3nc2c1	KB-V1 MDR tox 2.3µM
COc1cc2c(cc1OC)[C@@H](Cc1ccc(OCCC#N)cc1)N(C)CC2	none
Cc1cc(N2CCN(Cc3cn(C)nc3-c3ccccc3F)CC2)cc(C)n1	HT1080 IDH1KD tx inconclusive, MCF10A rerep 16µM, HT1080NT lethal inconclusive, KB-3-1 tox 6.5µM, SW480 rerep 7.3µM
CC1(C)C(=O)Nc2ccccc2N1C(=O)COC(=O)c1cc(Cl)cc(Cl)c1	none
CCCCN(CCCC)S(=O)(=O)c1ccc(C(=O)Nc2nnc(CSC)o2)cc1	KB-V1 MDR tox inconclusive, HT1080 IDH1KD tx inconclusive, MCF10A rerep 10µM, KB-3-1 tox inconclusive, SW480 rerep inconclusive
O=S(=O)(c1ccc(Cl)cc1)N1CN(CC2CCCO2)c2nc3ccccc3nc21 (configuration not stated)	none
Cc1cc2c3c(c1)C1(C(=O)N3C(C)(C)CC2C)C(C#N)=C(N)Oc2n[nH]c(C)c21 (configuration not stated)	HT1080 IDH1KD tx inconclusive, HT1080NT lethal inconclusive, KB-3-1 tox inconclusive, SW480 rerep inconclusive
CC(C)(C)NC(=O)Cn1c(=O)c(=O)n(Cc2ccccc2)c2ccc(Cl)cc21	KB-V1 MDR tox 20.6µM
CCc1nnc(NC(=O)C2CCN(c3cnccn3)CC2)s1	none
CCOC1=C2CN(S(=O)(=O)c3ccc(C)cc3)C(c3cccc(Cl)c3)CC2N(S(=O)(=O)c2ccc(Cl)cc2)C(c2ccccc2)C1 (configuration not stated)	KB-3-1 tox 5.2µM (no result: MCF10A rerep, SW480 rerep)
Cc1ccc(S(=O)(=O)/N=C2\C=C(Nc3ccc(O)cc3)C(=O)c3ccccc32)cc1	KB-V1 MDR tox inconclusive, HT1080 IDH1KD tx 23µM, MCF10A rerep 3.3µM, HT1080NT lethal 18µM, KB-3-1 tox 4.1µM, SW480 rerep 6.3µM
